Reference: PubChem BioAssay AID2501 (Southern Research Specialized Biocontainment Screening …, 2010)
“And” between values parts separate entries of the source, which are not always exact repeats. Equal entries are not always repeated. Screen size: about 2,200 compounds; about 1,200 (55%) were called active. So high a share suggests a set chosen from earlier hits. The list shows a part of the results. Unmarked numbers belong to inactive results. The limit is not given here; nearly all actives have IC50 up to about 92 µM.

Assay: counter assay for TAg ATPase ADP read-out – biochemical, ADP-Hunter, fluorescence, counter-screen (AID 2501);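 also: purified T antigen ATPase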;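 as to inhibition: 0% = enzyme with vehicle and 100% = reference inhibitor wells; higher means more inhibition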
Conditions: series mostly up to 100 µM; inhibition: at the top concentration

| SMILES | IC50 | inhibition |
| --- | --- | --- |
| CN(C)c1ccc(C(=O)c2ccc(N(C)C)c(N)c2)cc1N | 4.76 µM (active) |  |
| CN(C)Cc1cc(O)c(CN(C)C)cc1O |  | -314% |
| Cc1cccc(C)c1NCC(=O)N1CCN(Cc2ccccc2)CC1 |  | -18.3% |
| COCCCNC(=S)N/N=C/c1ccc(O)cc1 | 1.83 µM (active) |  |
| Cc1cc(C)nc(Nc2ccc(O)cc2)n1 | 3.35 µM (active) |  |
| O=C(COc1cccc2cccnc12)N/N=C/c1ccc(O)cc1 | 73.5 µM (active) |  |
| COc1cc(/C=N\NC(=O)c2ccc(Cn3nc([N+](=O)[O-])c(Cl)c3C)o2)ccc1O | 6.71 µM (active) |  |
| COCc1cc(CN2CCN(CCc3ccccc3)C(CCO)C2)ccc1OC (stereo not drawn) |  | -22.7% |
| Nc1ncnc2oc(-c3ccco3)c(-c3ccco3)c12 |  | -28.1% |
| Cc1ccc(S(=O)(=O)Cc2cc(F)c([N+](=O)[O-])cc2[N+](=O)[O-])cc1 |  | -2.36% |
| O=C(c1nnsc1S(=O)c1ccc(Cl)cc1)N1CCOCC1 (stereo not drawn) |  | -15.7% |
| COc1cc(/C=N/NC(=O)c2ccoc2C)cc(OC)c1O | 18.5 µM (active) |  |
| Cc1nc2ccc(N=NN(C)C)cc2[nH]1 |  | -2.2% |
| COc1cc(/C=N/NC(=O)CC#N)cc(Br)c1O | 6.13 µM (active) |  |
| CC(/C=N/n1c(-c2ccncc2)n[nH]c1=S)=C\c1ccco1 | 44.3 µM (active) |  |
| CC(C)(C)n1nc2c(c1NC(=O)c1ccccc1S(=O)(=O)C(F)F)CS(=O)(=O)C2 |  | -36.9% |
| CC1(C)Cc2c(C#N)c(N3CCCC3)nc(-c3ccco3)c2CO1 |  | -26.2% |
| CCOc1cc(C(c2c(C)[nH][nH]c2=O)c2c(C)[nH][nH]c2=O)ccc1OC(=O)c1cccc([N+](=O)[O-])c1 | 28.9 µM (active) |  |
| CCOc1ccc(NCc2cccn2-c2nnc(N3CCC(C(=O)NCCCN4CCCCC4C)CC3)s2)cc1 (stereo not drawn) | 6.99 µM (active) |  |
| CCOc1ccc(C(=O)N(Cc2ccc(OC)cc2)Cc2cc3cc(OC)ccc3[nH]c2=O)cc1 |  | 1.4% |
| O=S(=O)(O)c1cccc2c(N=Nc3ccc(O)c4ncccc34)cccc12 |  | 25.6% |
| O=C(/C=C/c1ccc(O)c(O)c1)O[C@@H]1C[C@](O)(C(=O)O)C[C@@H](O)[C@H]1O | 4.26 µM (active) and 8.41 µM (active) |  |
| c1csc(CN2CCOCC2)c1 |  | -24.8% |
| Cc1ccc2oc(C(=O)Nc3nonc3C)c(C)c2c1 |  | 17.9% |
| O=C(Cn1c(=O)n(Cc2ccco2)c(=O)c2c3c(sc21)CCCCC3)Nc1ccccc1 |  | -6.06% |
| C=CCSC1=NC(=O)/C(=C/c2cccs2)S1 |  | -34% |
| CCN(CC)c1ccc(NC(=O)CSc2nc3nc(C)cc(C)c3c(=O)[nH]2)cc1 | 6.75 µM (active) |  |

| SMILES | IC50 | inhibition |
| --- | --- | --- |
| C/C(=N/NC(=O)Cc1c(C)[nH][nH]c1=O)c1ccc(O)cc1 | 9.47 µM (active) |  |
| CCOC(=O)C1(Cc2ccccc2)CCN(Cc2cnn(C(C)C)c2)CC1 | 26.4 µM (active) |  |
| COc1ccc(CNc2ccc(N3CCOCC3)cc2)cc1 | 10.5 µM (active) |  |
| c1coc(-c2nc(-c3ccco3)c(-c3ccco3)nc2-c2ccco2)c1 |  | -94.1% |
| CCCOc1ccccc1/C=C1\SC(N2CCCCC2)=NC1=O |  | 29.5% |
| COc1cc(/C=C(\C#N)C(=O)N2CCCCC2)ccc1O | 5.73 µM (active) |  |
| COC(=O)/C=C1/N/C(=N\c2nc(C)cc(C)n2)N(c2ccc(Cl)cc2)C1=O |  | -16.3% |
| CCn1c(C)nc2cc(C(=O)N/N=C/c3ccc(OC)c(O)c3)ccc21 | 3.58 µM (active) |  |
| CN(C)c1ccc(NC(=O)CN2CCN(c3ccc(F)cc3)CC2)cc1 | 2.66 µM (active) |  |
| Cc1cc2c(n1-c1ccc(C(=O)O)cc1)CCCCC2 |  | 13.9% |
| CCOC(=O)c1ccc(N/C=C/C(=O)C(C)(C)C)cc1 |  | -48.4% |
| CN1CCN(S(=O)(=O)c2ccc(N3CCN(c4ccc(O)cc4)CC3)c([N+](=O)[O-])c2)CC1 | 4.03 µM (active) |  |
| COc1cc(/C=C(\C#N)c2ccccn2)cc(OC)c1O | 4.83 µM (active) |  |
| Cc1cc(C(=O)NNC(=O)CN2C(=O)NC(C)(c3ccccc3)C2=O)c(C)o1 (stereo not drawn) |  | -29.5% |
| CN(C)c1ccc(N/C=C/C(=O)c2ccccc2)cc1 | 3.25 µM (active) |  |
| C=CC(=O)Oc1ccc(N2Cc3ccccc3C2=O)cc1 | 8.19 µM (active) |  |
| Cc1c(CCC(=O)NCCCC(=O)O)c(=O)oc2cc3oc4c(c3cc12)CCCC4 |  | -7.81% |
| Nc1cc(CN2C(=O)c3ccccc3C2=O)cc(Cl)c1O | 4.47 µM (active) |  |
| COc1ccc(S(=O)(=O)N2CCC(NC(=O)c3ccccc3)CC2)cc1 |  | -31% |
| O=[N+]([O-])c1ccc2c(c1N1CCCCC1)=NC1(CCCCC1)[N+]=2[O-] |  | -22% |
| Cn1cccc1Cc1nnc(SCC(=O)NCC2CCCO2)n1C (stereo not drawn) |  | 11.1% |
| Cc1nnc(SCc2ccccc2)n1CC1CCCO1 (stereo not drawn) | 70.8 µM (active) |  |
| Nc1nc(-c2cccs2)c(NC(=O)c2ccccc2)s1 | 10.4 µM (active) |  |
| ClCC1=Nc2cccc3cccc(c23)N1 | 4.21 µM (active) |  |
| CCCCn1c(N)c(N(CCOC)C(=O)c2cccc(S(=O)(=O)N(C)c3ccccc3)c2)c(=O)[nH]c1=O |  | -20% |
| CCc1cc(=O)oc2cc(OCC(N)=O)c(Cl)cc12 |  | 10.5% |
